From the supplement of paper PMC6763611

System: Plasmodium falciparum NF54
Test: growth inhibition relative to untreated control; higher = more inhibition
Conditions: 1 µM; MM + chorismate end-products (CM screening medium); 72 h
In short: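 Growth inhibition was measured by SYBR Green fluorescence, normalised to untreated wells and corrected for background from uninfected erythrocytes. The parasites were P. falciparum NF54 ring stages (1% hematocrit, 1% parasitemia) exposed to single 5 μM or 1 μM doses of test compounds for 72 h at 37 °C, in either minimal RPMI or minimal RPMI containing 2.2 μM folate, 7.3 μM pABA, 7.3 μM pHBA, 111 μM tyrosine, 90 μM phenylalanine and tryptophan.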

Compound	growth inhibition
O[C@@H](c1cc(C(F)(F)F)nc2c(C(F)(F)F)cccc12)[C@H]1CCCCN1	94.5%
O=S(=O)(c1ccc(Cl)cc1)N1CCN(C(=S)NCc2ccco2)CC1	97.7%
O=C(Nc1nnc(-c2ccc(Cl)cc2)o1)c1cccc(C(F)(F)F)c1	11.8%
Cc1cc(NC(=O)c2ccc(S(=O)(=O)N(Cc3ccccc3)C(C)C)cc2)no1	95.5%
O=C(Nc1ccc(F)c(-c2nc3cc(-c4ccccc4)cnc3[nH]2)c1)N1CCCC1	17.5%
CN1CCCC1CCO[C@](C)(c1ccccc1)c1ccc(Cl)cc1 (stereo partly drawn)	96.4%
CCc1ccc(S(=O)(=O)Nc2cc(CN3CCN(CCC(C)C)CC3)ccc2C)cc1	31.6%
COc1ccc(Cl)cc1NC(=O)CN(C)C(=O)c1cnn(-c2ccccc2)n1	98.1%
Nc1ncc(Br)cc1-c1nc2cc(Cl)cnc2[nH]1	61.7%
Cc1[nH]c2cc(F)cc(F)c2c(=O)c1-c1ccc(Oc2ccc(OC(F)(F)F)cc2)cc1	98.6%
N#Cc1nc(-c2ccccc2)oc1S(=O)(=O)c1ccc(Cl)cc1	43.4%
Cc1ccc(S(=O)(=O)Nc2ccc(CN3CCN(C(=O)c4cccc(C#N)c4)CC3)cc2)cc1	5.22%
Cc1nn(C)cc1C(C)Nc1nncc(-c2ccc(C(F)(F)F)cc2)n1 (stereo not drawn)	94.7%
O=C1N(Cc2cc3ccccc3s2)CC2CN(Cc3ccccc3)CCN12 (stereo not drawn)	97.5%
Nc1ncc(-c2ccc(C(F)(F)F)nc2)cc1-c1ccc(C(F)(F)F)nc1	66.1%
O=C(Nc1ccnc(-c2cccnc2)n1)c1cc(C(F)(F)F)cc(C(F)(F)F)c1	13.6%
Cc1nn2c(=O)c3c([nH]c2c1-c1ccc(Cl)cc1)CCCC3	< 0%
CCOc1ccc2cc(-c3nn(C(C)(C)C)c(N)c3C(N)=O)cnc2c1	11%
Cc1noc(C)c1COc1cccc(C(=O)N=c2[nH]cccc2C)c1	< 0%
CC1CS(=O)(=O)CCN1/N=C/c1ccc([N+](=O)[O-])o1 (stereo not drawn)	< 0%

Compound	growth inhibition
CC(=O)N1CCN(c2ccc(Oc3ccc(Cl)cc3O)cc2)CC1	48.6%
Nc1ncnc2[nH]nc(Cc3cccc4ccccc34)c12	12.3%
CCCCc1ccc(NC(=O)Nc2ccc(O[C@H]3CCCC[C@@H]3N(C)c3ccccc3)c(F)c2)cc1	17.3%
Clc1ccc(CCNc2cc(-c3ccccc3)nc3ncnn23)cc1	< 0%
COc1ccc(CCN2CCC(NCc3cccc(N(C)C)c3)CC2)cc1	88.1%
COc1cc2ncnc(NC3CCN(Cc4ccccc4)CC3)c2cc1OC	98.1%
CCCCN(CCCC)c1c(C#N)cc(S(=O)(=O)Nc2ccccc2)cc1C#N	< 0%
Cc1cc(C)nc(-n2nc(C)cc2Nc2ccccc2)n1	16.6%
Cc1ncc(-c2ccnc(Nc3ccc(S(C)(=O)=O)cc3)n2)n1C(C)C	67%
c1ccc(-c2nc(NC3CCCCC3)cc(C3CC3)n2)nc1	80.6%
Cc1ccccc1CN1CCC(O)(c2ccc(Cl)c(C(F)(F)F)c2)CC1	51.6%
CC(C)(C)c1cnc(NC(=O)c2ccccc2O)s1	38.5%
CC(C)(C)c1ccc(N[C@@H]2CCCC[C@H]2NC(=O)c2ccco2)cc1	20.8%
CS(=O)(=O)N1CCC(CCn2nc(Cc3cccc4ccccc34)c3c(N)ncnc32)CC1	< 0%
Cc1noc(C)c1C(=O)N1CCCC(c2[nH]c3c(C)cccc3c2-c2ccncc2)C1 (stereo not drawn)	97.7%
CCOC(=O)c1cc(-c2csc(Nc3c(C)cc(C)cc3C)n2)on1	12.2%
COC(=O)c1cccc2oc(-c3cccc(OC)c3NC(=O)c3cc(-c4ccccc4)on3)nc12	< 0%
FC(F)(F)c1cc(NCCc2ccccc2)nc(-c2ccccn2)n1	37.2%
O=C(NC1CC1)c1ccc(N2CCOc3ccc(Cl)cc32)s1	91%

Same assay, conditions: 1 µM; minimal medium (MM); 72 h

Compound	growth inhibition
O[C@@H](c1cc(C(F)(F)F)nc2c(C(F)(F)F)cccc12)[C@H]1CCCCN1	94.9%
O=S(=O)(c1ccc(Cl)cc1)N1CCN(C(=S)NCc2ccco2)CC1	93.6%
O=C(Nc1nnc(-c2ccc(Cl)cc2)o1)c1cccc(C(F)(F)F)c1	33%
Cc1cc(NC(=O)c2ccc(S(=O)(=O)N(Cc3ccccc3)C(C)C)cc2)no1	> 100%
O=C(Nc1ccc(F)c(-c2nc3cc(-c4ccccc4)cnc3[nH]2)c1)N1CCCC1	25.6%
CN1CCCC1CCO[C@](C)(c1ccccc1)c1ccc(Cl)cc1 (stereo partly drawn)	94.5%
CCc1ccc(S(=O)(=O)Nc2cc(CN3CCN(CCC(C)C)CC3)ccc2C)cc1	4.88%
COc1ccc(Cl)cc1NC(=O)CN(C)C(=O)c1cnn(-c2ccccc2)n1	95.6%
Nc1ncc(Br)cc1-c1nc2cc(Cl)cnc2[nH]1	< 0%
Cc1[nH]c2cc(F)cc(F)c2c(=O)c1-c1ccc(Oc2ccc(OC(F)(F)F)cc2)cc1	97.7%
N#Cc1nc(-c2ccccc2)oc1S(=O)(=O)c1ccc(Cl)cc1	49.5%
Cc1ccc(S(=O)(=O)Nc2ccc(CN3CCN(C(=O)c4cccc(C#N)c4)CC3)cc2)cc1	5.35%
Cc1nn(C)cc1C(C)Nc1nncc(-c2ccc(C(F)(F)F)cc2)n1 (stereo not drawn)	97.4%
O=C1N(Cc2cc3ccccc3s2)CC2CN(Cc3ccccc3)CCN12 (stereo not drawn)	98%
Nc1ncc(-c2ccc(C(F)(F)F)nc2)cc1-c1ccc(C(F)(F)F)nc1	56.4%
O=C(Nc1ccnc(-c2cccnc2)n1)c1cc(C(F)(F)F)cc(C(F)(F)F)c1	20.9%
Cc1nn2c(=O)c3c([nH]c2c1-c1ccc(Cl)cc1)CCCC3	22.1%
CCOc1ccc2cc(-c3nn(C(C)(C)C)c(N)c3C(N)=O)cnc2c1	18.1%
Cc1noc(C)c1COc1cccc(C(=O)N=c2[nH]cccc2C)c1	< 0%
CC1CS(=O)(=O)CCN1/N=C/c1ccc([N+](=O)[O-])o1 (stereo not drawn)	0.769%

Compound	growth inhibition
CC(=O)N1CCN(c2ccc(Oc3ccc(Cl)cc3O)cc2)CC1	13.5%
Nc1ncnc2[nH]nc(Cc3cccc4ccccc34)c12	22.2%
CCCCc1ccc(NC(=O)Nc2ccc(O[C@H]3CCCC[C@@H]3N(C)c3ccccc3)c(F)c2)cc1	< 0%
Clc1ccc(CCNc2cc(-c3ccccc3)nc3ncnn23)cc1	0.487%
COc1ccc(CCN2CCC(NCc3cccc(N(C)C)c3)CC2)cc1	> 100%
COc1cc2ncnc(NC3CCN(Cc4ccccc4)CC3)c2cc1OC	95.5%
CCCCN(CCCC)c1c(C#N)cc(S(=O)(=O)Nc2ccccc2)cc1C#N	< 0%
Cc1cc(C)nc(-n2nc(C)cc2Nc2ccccc2)n1	9.77%
Cc1ncc(-c2ccnc(Nc3ccc(S(C)(=O)=O)cc3)n2)n1C(C)C	59.4%
c1ccc(-c2nc(NC3CCCCC3)cc(C3CC3)n2)nc1	56.8%
Cc1ccccc1CN1CCC(O)(c2ccc(Cl)c(C(F)(F)F)c2)CC1	30%
CC(C)(C)c1cnc(NC(=O)c2ccccc2O)s1	7.86%
CC(C)(C)c1ccc(N[C@@H]2CCCC[C@H]2NC(=O)c2ccco2)cc1	20.6%
CS(=O)(=O)N1CCC(CCn2nc(Cc3cccc4ccccc34)c3c(N)ncnc32)CC1	24.3%
Cc1noc(C)c1C(=O)N1CCCC(c2[nH]c3c(C)cccc3c2-c2ccncc2)C1 (stereo not drawn)	95.3%
CCOC(=O)c1cc(-c2csc(Nc3c(C)cc(C)cc3C)n2)on1	20.5%
COC(=O)c1cccc2oc(-c3cccc(OC)c3NC(=O)c3cc(-c4ccccc4)on3)nc12	< 0%
FC(F)(F)c1cc(NCCc2ccccc2)nc(-c2ccccn2)n1	0.647%
O=C(NC1CC1)c1ccc(N2CCOc3ccc(Cl)cc32)s1	82.1%
